Targets with a hit are over-represented here; the source holds about 8,800 in all. About 0.5% of all pairs of compound and target were hits.
Each target was assayed with O=C1NC(=O)C(c2cnc3ccccn23)=C1c1cn2c3c(cc(F)cc13)CN(C(=O)N1CCCCC1)CC2 (assay: log2 fold change, soluble protein after heating vs DMSO (PISA); higher = thermal stabilisation; K562 lysate, 10 uM; active = over 0.2 and 3.5 SD of the protein, either way, in both replicates (recomputed)).
Outline: (§1)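 K562 pellets were dounce-homogenised in PBS pH 7.4 containing 1 mM MgCl2, and the crude extract, at 1 mg/mL protein, was exposed to 10 μM compound for 30 min. Aliquots were heated for 3 min across 48°C-58°C, pooled, brought to 0.5% NP-40 at 4°C and spun at 21,000xg for 90 min, with the supernatant taken as soluble protein. TMTpro 16plex LC-MS/MS with equalised channel sums quantified that protein. Values are log-two fold changes in thermal stability relative to solvent controls, taken from duplicates.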
Chain of UniProt Q7Z7M0 (Q7Z7M0 whole entry, looked up): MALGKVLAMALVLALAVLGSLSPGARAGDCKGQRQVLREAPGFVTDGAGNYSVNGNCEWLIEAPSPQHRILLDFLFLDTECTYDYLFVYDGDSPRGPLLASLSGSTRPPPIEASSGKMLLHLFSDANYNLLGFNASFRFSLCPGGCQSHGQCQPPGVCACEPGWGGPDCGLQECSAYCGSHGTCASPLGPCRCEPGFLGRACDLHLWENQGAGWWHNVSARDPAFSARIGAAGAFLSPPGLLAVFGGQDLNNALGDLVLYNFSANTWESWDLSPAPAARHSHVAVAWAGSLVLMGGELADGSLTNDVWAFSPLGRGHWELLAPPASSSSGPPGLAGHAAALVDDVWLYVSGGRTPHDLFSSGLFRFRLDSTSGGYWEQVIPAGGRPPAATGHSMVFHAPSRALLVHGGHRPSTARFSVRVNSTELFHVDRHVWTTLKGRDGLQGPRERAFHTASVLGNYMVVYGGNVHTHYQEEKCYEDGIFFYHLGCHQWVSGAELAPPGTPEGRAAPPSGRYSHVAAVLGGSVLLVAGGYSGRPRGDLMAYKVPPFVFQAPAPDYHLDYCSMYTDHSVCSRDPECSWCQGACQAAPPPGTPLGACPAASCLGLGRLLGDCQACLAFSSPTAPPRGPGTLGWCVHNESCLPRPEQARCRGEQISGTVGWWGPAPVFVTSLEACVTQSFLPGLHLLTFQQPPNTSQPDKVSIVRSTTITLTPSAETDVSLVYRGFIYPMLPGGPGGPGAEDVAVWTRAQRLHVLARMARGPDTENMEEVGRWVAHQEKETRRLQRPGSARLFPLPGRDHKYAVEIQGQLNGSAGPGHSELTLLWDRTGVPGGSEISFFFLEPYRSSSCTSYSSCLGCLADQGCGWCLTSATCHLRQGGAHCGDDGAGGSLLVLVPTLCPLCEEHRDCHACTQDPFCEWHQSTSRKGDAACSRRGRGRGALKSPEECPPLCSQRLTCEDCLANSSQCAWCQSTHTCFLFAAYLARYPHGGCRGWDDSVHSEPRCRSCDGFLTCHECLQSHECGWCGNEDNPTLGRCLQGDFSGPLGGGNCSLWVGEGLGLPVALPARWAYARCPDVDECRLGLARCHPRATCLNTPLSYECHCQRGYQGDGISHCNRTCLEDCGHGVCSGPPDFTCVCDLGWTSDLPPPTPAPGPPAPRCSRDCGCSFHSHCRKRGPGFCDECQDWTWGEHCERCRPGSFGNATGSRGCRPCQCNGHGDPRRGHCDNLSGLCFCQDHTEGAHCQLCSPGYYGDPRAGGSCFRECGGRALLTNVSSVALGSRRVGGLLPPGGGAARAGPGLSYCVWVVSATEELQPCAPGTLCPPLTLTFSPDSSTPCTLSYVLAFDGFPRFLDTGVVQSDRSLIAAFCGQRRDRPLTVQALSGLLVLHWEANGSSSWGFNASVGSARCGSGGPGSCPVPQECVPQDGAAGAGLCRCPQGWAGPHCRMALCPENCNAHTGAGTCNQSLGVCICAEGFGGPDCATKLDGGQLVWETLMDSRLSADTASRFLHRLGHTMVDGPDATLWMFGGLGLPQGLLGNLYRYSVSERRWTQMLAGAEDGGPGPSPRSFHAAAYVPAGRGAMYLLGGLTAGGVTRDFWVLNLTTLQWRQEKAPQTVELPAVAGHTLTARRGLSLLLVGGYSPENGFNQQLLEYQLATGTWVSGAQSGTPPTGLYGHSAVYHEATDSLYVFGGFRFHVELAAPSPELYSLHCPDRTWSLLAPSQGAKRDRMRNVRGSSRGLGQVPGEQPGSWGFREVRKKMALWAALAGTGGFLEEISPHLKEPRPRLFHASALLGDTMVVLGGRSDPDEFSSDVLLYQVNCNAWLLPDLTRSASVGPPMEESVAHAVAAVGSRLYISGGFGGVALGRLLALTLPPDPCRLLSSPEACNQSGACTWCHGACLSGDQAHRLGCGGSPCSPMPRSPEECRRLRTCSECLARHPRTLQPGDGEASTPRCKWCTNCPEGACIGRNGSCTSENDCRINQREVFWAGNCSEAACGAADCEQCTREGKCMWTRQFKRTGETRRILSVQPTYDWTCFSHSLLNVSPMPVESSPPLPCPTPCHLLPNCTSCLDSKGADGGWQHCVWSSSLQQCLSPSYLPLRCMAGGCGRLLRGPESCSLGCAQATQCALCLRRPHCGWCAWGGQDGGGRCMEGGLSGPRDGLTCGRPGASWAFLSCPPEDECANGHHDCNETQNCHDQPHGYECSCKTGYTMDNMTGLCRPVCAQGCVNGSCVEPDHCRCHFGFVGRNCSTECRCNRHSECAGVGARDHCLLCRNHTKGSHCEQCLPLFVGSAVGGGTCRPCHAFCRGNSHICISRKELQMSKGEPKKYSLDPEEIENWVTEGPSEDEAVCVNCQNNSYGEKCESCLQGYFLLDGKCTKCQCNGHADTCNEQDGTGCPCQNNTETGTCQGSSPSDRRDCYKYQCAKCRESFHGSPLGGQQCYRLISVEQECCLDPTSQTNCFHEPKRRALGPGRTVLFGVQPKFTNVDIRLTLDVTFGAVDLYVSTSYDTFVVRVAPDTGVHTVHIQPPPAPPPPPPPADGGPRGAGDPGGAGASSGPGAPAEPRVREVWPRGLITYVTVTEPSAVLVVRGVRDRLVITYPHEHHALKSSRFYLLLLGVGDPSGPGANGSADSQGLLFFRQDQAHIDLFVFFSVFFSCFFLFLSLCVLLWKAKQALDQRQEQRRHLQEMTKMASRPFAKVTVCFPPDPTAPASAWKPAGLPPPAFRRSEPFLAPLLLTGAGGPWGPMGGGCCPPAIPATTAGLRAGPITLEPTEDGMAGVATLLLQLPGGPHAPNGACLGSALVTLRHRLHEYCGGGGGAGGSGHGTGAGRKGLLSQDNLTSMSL
Chain of UniProt Q8NF37 (Q8NF37 whole entry, looked up): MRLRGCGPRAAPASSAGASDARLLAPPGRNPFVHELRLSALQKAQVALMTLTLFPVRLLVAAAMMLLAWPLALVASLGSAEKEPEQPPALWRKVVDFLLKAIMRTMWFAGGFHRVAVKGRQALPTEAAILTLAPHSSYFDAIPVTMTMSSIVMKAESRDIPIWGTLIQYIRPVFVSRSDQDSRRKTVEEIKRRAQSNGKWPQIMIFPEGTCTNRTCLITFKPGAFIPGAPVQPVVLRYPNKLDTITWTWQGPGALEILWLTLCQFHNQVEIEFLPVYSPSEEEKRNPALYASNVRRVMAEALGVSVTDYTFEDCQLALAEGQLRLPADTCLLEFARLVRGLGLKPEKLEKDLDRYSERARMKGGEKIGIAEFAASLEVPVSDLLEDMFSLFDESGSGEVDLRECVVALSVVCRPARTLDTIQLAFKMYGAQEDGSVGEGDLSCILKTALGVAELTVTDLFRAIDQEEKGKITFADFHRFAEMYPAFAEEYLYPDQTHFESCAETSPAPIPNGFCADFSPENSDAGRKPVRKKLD
Chain of UniProt Q13164 (Q13164 whole entry, looked up): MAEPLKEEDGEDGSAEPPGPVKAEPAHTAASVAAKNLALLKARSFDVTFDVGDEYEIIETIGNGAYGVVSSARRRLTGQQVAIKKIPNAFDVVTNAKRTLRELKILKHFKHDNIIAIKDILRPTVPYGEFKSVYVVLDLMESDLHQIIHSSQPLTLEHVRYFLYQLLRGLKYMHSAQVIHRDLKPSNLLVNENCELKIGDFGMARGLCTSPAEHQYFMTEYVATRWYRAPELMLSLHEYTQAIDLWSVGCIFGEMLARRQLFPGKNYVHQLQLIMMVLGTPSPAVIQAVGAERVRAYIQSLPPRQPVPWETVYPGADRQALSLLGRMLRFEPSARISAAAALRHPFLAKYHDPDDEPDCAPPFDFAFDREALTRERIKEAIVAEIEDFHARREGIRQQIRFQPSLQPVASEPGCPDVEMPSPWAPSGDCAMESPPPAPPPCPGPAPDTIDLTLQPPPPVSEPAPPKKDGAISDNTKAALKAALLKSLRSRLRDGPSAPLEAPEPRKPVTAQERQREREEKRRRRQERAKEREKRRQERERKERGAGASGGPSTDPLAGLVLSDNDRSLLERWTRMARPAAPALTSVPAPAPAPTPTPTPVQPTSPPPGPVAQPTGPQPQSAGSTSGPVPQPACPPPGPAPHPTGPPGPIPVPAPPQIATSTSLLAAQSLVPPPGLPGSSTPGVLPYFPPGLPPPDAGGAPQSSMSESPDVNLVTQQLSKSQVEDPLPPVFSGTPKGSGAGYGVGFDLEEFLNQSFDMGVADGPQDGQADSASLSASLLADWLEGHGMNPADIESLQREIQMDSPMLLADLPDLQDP
Chain of UniProt Q9BPZ7 (Q9BPZ7 whole entry, looked up): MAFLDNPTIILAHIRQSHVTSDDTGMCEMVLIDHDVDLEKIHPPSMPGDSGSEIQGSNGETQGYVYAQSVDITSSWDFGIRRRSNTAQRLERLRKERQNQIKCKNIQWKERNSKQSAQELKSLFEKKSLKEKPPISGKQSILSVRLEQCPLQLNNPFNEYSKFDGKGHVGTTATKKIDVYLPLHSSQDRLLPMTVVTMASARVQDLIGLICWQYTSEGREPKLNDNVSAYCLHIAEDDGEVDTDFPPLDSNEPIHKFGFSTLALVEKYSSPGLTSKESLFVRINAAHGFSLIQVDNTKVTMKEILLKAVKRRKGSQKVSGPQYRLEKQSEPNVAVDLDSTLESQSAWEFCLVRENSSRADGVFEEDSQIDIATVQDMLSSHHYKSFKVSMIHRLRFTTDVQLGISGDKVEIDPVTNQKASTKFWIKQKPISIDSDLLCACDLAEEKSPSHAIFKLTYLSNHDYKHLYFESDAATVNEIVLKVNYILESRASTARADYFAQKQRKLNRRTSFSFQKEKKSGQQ
Chain of UniProt Q96G25 (Q96G25 whole entry, looked up): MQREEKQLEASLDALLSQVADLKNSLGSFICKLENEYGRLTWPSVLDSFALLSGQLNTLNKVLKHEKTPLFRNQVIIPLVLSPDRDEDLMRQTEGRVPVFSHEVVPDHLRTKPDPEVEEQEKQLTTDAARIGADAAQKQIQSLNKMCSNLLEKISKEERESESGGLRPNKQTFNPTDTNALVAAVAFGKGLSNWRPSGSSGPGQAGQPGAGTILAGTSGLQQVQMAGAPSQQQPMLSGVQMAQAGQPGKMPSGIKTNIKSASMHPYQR
Chain of UniProt P14174 (P14174 whole entry, looked up): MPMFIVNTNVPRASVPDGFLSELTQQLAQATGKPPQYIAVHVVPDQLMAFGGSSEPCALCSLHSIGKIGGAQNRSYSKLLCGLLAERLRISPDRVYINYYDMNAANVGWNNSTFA
MEGF8 (UniProt Q7Z7M0) was tested, and the log2 fold change was 0.02 (inactive). In the case of MED25 isoform 3 (UniProt Q71SY5), the log2 fold change was 0.024 (inactive). In the case of MRC2 (UniProt Q9UBG0), the log2 fold change was -0.171 (inactive). For MAPKAP1 (UniProt Q9BPZ7), the log2 fold change was -0.018 (inactive). With KIF18B (UniProt Q86Y91) the log2 fold change was -0.098 (inactive). KMT2B (UniProt Q9UMN6) was tested, and the log2 fold change was 0.211 (inactive). With METTL21A (UniProt Q8WXB1) the log2 fold change was -0.013 (inactive). For LIMK1 (UniProt P53667), the log2 fold change was 0.281 (inactive). With MBD2 (UniProt Q9UBB5) the log2 fold change was -0.022 (inactive). For MED8 isoform 2 (UniProt Q96G25), the log2 fold change was -0.026 (inactive). For LEPROT (UniProt O15243), the log2 fold change was -0.007 (inactive). With LAMP1 (UniProt P11279) the log2 fold change was -0.05 (inactive). In the case of MAN2B2 (UniProt Q9Y2E5), the log2 fold change was -0.005 (inactive). LPCAT1 (UniProt Q8NF37) was tested, and the log2 fold change was -0.026 (inactive). For MPZL1 (UniProt O95297), the log2 fold change was 0.021 (inactive). In the case of MAPK7 (UniProt Q13164), the log2 fold change was -0.01 (inactive). MED28 (UniProt Q9H204) was tested, and the log2 fold change was 0.09 (inactive). With LRRC9 (UniProt Q6ZRR7) the log2 fold change was -0.034 (inactive). For MAP3K4 isoform 2 (UniProt Q9Y6R4), the log2 fold change was 0.034 (inactive). With MRPL22 (UniProt Q9NWU5) the log2 fold change was -0.007 (inactive). MCUB (UniProt Q9NWR8) was tested, and the log2 fold change was 0.027 (inactive). LIMK2 isoform 3 (UniProt P53671) was tested, and the log2 fold change was 0.021 (inactive). In the case of MME (UniProt P08473), the log2 fold change was -0.038 (inactive). With MRPL27 (UniProt Q9P0M9) the log2 fold change was -0.008 (inactive). MIF (UniProt P14174) was tested, and the log2 fold change was -0.009 (inactive). For MRPL30 isoform 2 (UniProt Q8TCC3), the log2 fold change was -0.012 (inactive). For LRP1 (UniProt Q07954), the log2 fold change was 0.296 (inactive). In the case of LYN isoform 2 (UniProt P07948), the log2 fold change was -0.31 (inactive). For LRRC7 (UniProt Q96NW7), the log2 fold change was -0.012 (inactive). In the case of KRAS isoform 2 (UniProt P01116), the log2 fold change was -0.045 (inactive). With LSS (UniProt P48449) the log2 fold change was -0.014 (inactive). For LRRIQ1 (UniProt Q96JM4), the log2 fold change was 0.754 (active).

The targets below were run with c1cn2cc(-c3ccc4cn[nH]c4c3)nc(Nc3ccc(N4CCOCC4)cc3)c2n1 [entospletinib] in the same assay as above.
Outline: as §1
In the case of KLC1 isoform 10 (UniProt Q07866), the log2 fold change was -0.171 (inactive). For MEGF8 (UniProt Q7Z7M0), the log2 fold change was -0.048 (inactive). For LY6E (UniProt Q16553), the log2 fold change was -0.013 (inactive). With MED25 isoform 3 (UniProt Q71SY5) the log2 fold change was 0.127 (inactive). MRC2 (UniProt Q9UBG0) was tested, and the log2 fold change was -0.055 (inactive). With MAPKAP1 (UniProt Q9BPZ7) the log2 fold change was -0.157 (inactive). KIF18B (UniProt Q86Y91) was tested, and the log2 fold change was -0.035 (inactive). KMT2B (UniProt Q9UMN6) was tested, and the log2 fold change was 0.116 (inactive). In the case of LIMK1 (UniProt P53667), the log2 fold change was 0.027 (inactive). For MAP4K4 isoform 3 (UniProt O95819), the log2 fold change was 0.178 (inactive). With MBD2 (UniProt Q9UBB5) the log2 fold change was 0.022 (inactive). For MED8 isoform 2 (UniProt Q96G25), the log2 fold change was 0 (inactive). LEPROT (UniProt O15243) was tested, and the log2 fold change was 0.115 (inactive). With LAMP1 (UniProt P11279) the log2 fold change was -0.004 (inactive). With MAN2B2 (UniProt Q9Y2E5) the log2 fold change was 0.019 (inactive). In the case of LPCAT1 (UniProt Q8NF37), the log2 fold change was -0.057 (inactive). With MPZL1 (UniProt O95297) the log2 fold change was 0.017 (inactive). In the case of MAPK7 (UniProt Q13164), the log2 fold change was 0.029 (inactive). For LRRC9 (UniProt Q6ZRR7), the log2 fold change was 0.011 (inactive). With MDM1 (UniProt Q8TC05) the log2 fold change was -0.119 (inactive). In the case of LIMK2 isoform 3 (UniProt P53671), the log2 fold change was -0.055 (inactive). MRPL27 (UniProt Q9P0M9) was tested, and the log2 fold change was -0.027 (inactive). For MIF (UniProt P14174), the log2 fold change was 0.064 (inactive). In the case of MAP4K4 isoform 6 (UniProt O95819), the log2 fold change was 0.094 (inactive). With MRPL30 isoform 2 (UniProt Q8TCC3) the log2 fold change was -0.046 (inactive). LRP1 (UniProt Q07954) was tested, and the log2 fold change was -0.032 (inactive). In the case of MAP3K6 (UniProt O95382), the log2 fold change was -0.043 (inactive). LYN isoform 2 (UniProt P07948) was tested, and the log2 fold change was 0.129 (inactive). With LRRC7 (UniProt Q96NW7) the log2 fold change was -0.108 (inactive). KRAS isoform 2 (UniProt P01116) was tested, and the log2 fold change was -0.129 (inactive). For LSS (UniProt P48449), the log2 fold change was -0.043 (inactive).

Source: the supplement of paper PMC10849652
